RORgamma inh = ROR gamma (mouse) transcription inhibition; Drosophila S2 Gal4-RORgamma UAS-luciferase reporter, 20 h; 310,000 tested, 5.4% active; Potency, µM (highest dose often 53.6 µM), for inactives: at the highest dose activity change, negative = inhibition, usual class: inhibitors; further: nearly all actives have a fitted effect of over 60% in size
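Luminescence from a UAS-regulated Photinus luciferase reporter in stably transfected Drosophila Schneider cells is measured; decreased signal marks ROR gamma inhibition. Fusion expression is induced by 700 uM copper sulfate for 20 hr.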
VP16 counter = counter-screen for ROR gamma inhibitors: Gal4-VP16 reporter | Drosophila S2 Gal4-VP16 UAS-luciferase, luminescence, 20 h | Potency, µM (highest dose often 53.6 µM), for inactives: top-dose activity, negative = inhibition, usual class: inhibitors | 310,000 tested, 3.5% active | AID 2546;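 further: Gal4-VP16 expression switched on by copper sulfate through the metallothionein promoter; nearly all actives have a fitted effect of over 50% in size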
DT40 TDP1 no CPT = qHTS for Inhibitors of human tyrosyl-DNA phosphodiesterase 1 (TDP1): qHTS in cells in absence of CPT. DT40 Tdp1-/- hTDP1 cells, no CPT, ATP luminescence, 48 h. Potency, µM (top dose mostly 46.2 µM), without a hit: at the top dose activity change, negative = growth inhibition, usual class: inhibitors. 420,000 tested, 15% active. AID 686978, 2013; further: nearly all actives have a fitted effect of over 55% in size
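Chicken DT40 Tdp1-/- cells complemented with human TDP1, screened without camptothecin (DMSO vehicle only), 400 cells/well. Compounds pin-transferred, cells incubated at 37 °C for at least 48 hr. Growth read as ATP-dependent luminescence (CellTiter-Glo, 30 min at RT).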
TDP1 inh = TDP1 (human) enzyme inhibition; recombinant TDP1, AlphaScreen DNA substrate cleavage; Potency, µM (doses to about 130 µM), without a hit: at the highest dose activity change, negative = inhibition, actives largely listed as inhibitors; 350,000 tested, 0.28% active; Q9NUW8; further: nearly all actives have a fitted effect of over 40% in size
Target sequence (Q9NUW8 whole entry, looked up): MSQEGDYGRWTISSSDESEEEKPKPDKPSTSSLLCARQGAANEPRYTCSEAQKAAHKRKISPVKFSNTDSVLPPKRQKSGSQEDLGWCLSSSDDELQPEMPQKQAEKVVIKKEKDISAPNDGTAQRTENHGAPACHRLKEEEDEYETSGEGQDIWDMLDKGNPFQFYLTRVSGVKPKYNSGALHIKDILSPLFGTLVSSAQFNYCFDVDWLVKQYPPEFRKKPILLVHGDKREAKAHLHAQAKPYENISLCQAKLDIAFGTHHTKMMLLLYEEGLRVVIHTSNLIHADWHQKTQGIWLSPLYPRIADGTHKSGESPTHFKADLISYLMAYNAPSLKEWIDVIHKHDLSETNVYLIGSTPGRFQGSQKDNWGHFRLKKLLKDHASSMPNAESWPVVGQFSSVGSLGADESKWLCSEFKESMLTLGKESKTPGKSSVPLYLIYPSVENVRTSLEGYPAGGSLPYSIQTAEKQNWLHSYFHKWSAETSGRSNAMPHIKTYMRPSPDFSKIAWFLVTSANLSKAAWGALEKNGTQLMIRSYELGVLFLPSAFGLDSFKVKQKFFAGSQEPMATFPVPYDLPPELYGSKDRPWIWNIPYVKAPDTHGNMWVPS
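Here, a 5' biotin and 3' phosphotyrosine-FITC DNA oligonucleotide reports Tdp1 activity: intact substrate bridges AlphaScreen beads, while cleavage leaves a 3' phosphate and drops signal. All incubations at room temperature.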
DT40 TDP1 CPT = DT40-hTDP1 cell growth loss with CPT; chicken DT40 Tdp1-/-;hTDP1 cells + 20 nM CPT, ATP luminescence, 48 h; Potency, µM (series often up to 46.2 µM), for inactives: top-dose activity change, negative = growth inhibition, most hits filed as inhibitors; 420,000 tested, 12% active; AID 686979; further: nearly all actives have a fitted effect of over 55% in size
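Chicken DT40 Tdp1-/- cells stably complemented with human TDP1 were seeded at 400 cells/well in medium containing 20 nM camptothecin, exposed to pin-transferred compounds, and grown at 37 °C for at least 48 hr. Viability was read as ATP luminescence.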
Starred values were filed as active, the others as inactive; ? = inconclusive; / = not tested or not shown; ! = not active in a repeat; [ ] = another dose, or the depositor's remark. Sampled rows, rich in hits. Any-hit rate of the full collection: about 19%. The call rests on the fitted dose curve; in most records, active means well fitted curve in the direction sought with a large enough effect; inconclusive means small, poorly fitted or top-dose-only effect, or another doubt; inactive means no such curve, though single readings can be large; an effect the other way counts as inactive or inconclusive. On the % scale 0 is the no-effect control and ±100 the full control effect; potency means the concentration at half of the fitted maximal effect.

SMILES	RORgamma inh	VP16 counter	DT40 TDP1 no CPT	TDP1 inh	DT40 TDP1 CPT
COc1cc([C@@H]2CC=C(C(=O)O)[C@H](c3ccccc3)N2S(=O)(=O)c2ccc(C)cc2)cc(OC)c1OC	/	/	-6%	1%	-6%
COc1ccc(CC(=O)Nc2c(C(=O)N3CCN(c4ccccc4F)CC3)oc3ccccc23)cc1OC	/	/	13µM*	9%	10µM*
CN(Cc1nc(Cc2cccc(F)c2)no1)CC1COCCO1 (stereo not drawn)	40%	0%	-10%	0%	-5%
COc1ccc(OC)c(NC(=O)CC2SC(=Nc3ccccc3)N(CCc3ccccn3)C2=O)c1 (stereo not drawn)	32%	-1%	?	5%	23µM*
CC(C)C[C@H](NC(=O)c1nc[nH]c1C(=O)N(C)Cc1ccccc1)C(=O)OCc1ccccc1	-11%	3.5µM*	?	9%	?
O=C(N/N=C/c1cccc(C(F)(F)F)c1)c1ccc(O)cc1	1.1µM*	?	-25%	0%	5%
CCOc1ccccc1NC(=O)C1CCCN(S(=O)(=O)c2ccc3c(c2)CCCN3C(C)=O)C1 (stereo not drawn)	/	/	15µM*	3%	26µM*
Cc1cccc(NC(=S)NN2CCOCC2)c1C	11µM*	2%	8%	4%	-3%
C=CCn1c(COc2ccc(OC)cc2)nnc1SC(C)C(=O)NC1CC1 (stereo not drawn)	/	/	-23%	1%	-19%
C=CCn1c(SCC(=O)c2cccs2)nc2sc(CC)cc2c1=O	-16%	?	16µM*	0%	15µM*
COCCCN(C(=O)CSCc1c(C)noc1C)c1c(N)n(Cc2ccccc2)c(=O)[nH]c1=O	/	/	-22%	-11%[0.505 µM]	6%
OC(CCN1CCCCC1)(c1ccccc1)c1ccccc1	-9%	5%	?	11%	?
O=C(c1cnn(-c2ccc(F)cc2)c1-n1cccc1)N1CCN(c2ccccc2)CC1	/	/	/	3%	/
Cc1nc(N)c(C#N)c(-c2ccc3c(c2)OCO3)c1C	-33%	-1%	10%	/	-22%
COC1CCN(C(=O)c2ccc(OC3CCN(Cc4ccccn4)CC3)cc2)CC1	19%	-9%	-22%	3%	9%
COc1ccc(S(=O)(=O)N2CCc3ccccc32)cc1C(=O)NCc1ccco1	/	/	?	?	3%
COc1cccc(C(=O)O/N=C(\N)c2ccccn2)c1	?	14µM*	?	/	?
CC1CCN(S(=O)(=O)c2cccc(C(=O)Oc3ccc([N+](=O)[O-])cc3)c2)CC1	20%	-13%	6%	5%	5%
COCc1cc(C)nc(N/N=C/c2ccc(-c3ccc(C(=O)O)c(Cl)c3)o2)c1C#N	6%	-6%	/	28µM*	/
Cc1nc(SCC(=O)Nc2c(C)n(C)n(-c3ccccc3)c2=O)[nH]c(=O)c1Cc1ccccc1	6%	-1%	-8%	8%	-4%
CSc1ccccc1C(=O)NCCCOC(C)C	16%	1%	-21%	5%	-5%
Cc1ccc(C(=O)c2sc3nsc(C)c3c2N)cc1	1%	-9%	-2%	5%	-7%
CCOC(=O)C1CCN(c2ncnc3c(C)csc23)CC1	-2%	-15%	13µM*	1%	?
Cc1cc2n(n1)C(c1ccc(O)cc1)Nc1ccccc1-2 (stereo not drawn)	6%	4%	-25%	2%	-1%
CCc1nc2ccccc2c(C(=O)OCC(=O)Nc2ccc(NC(C)=O)cc2)c1C	/	/	21µM*	1%	13µM*
Cc1ccc(S(=O)(=O)N2CCN(C(=O)c3cc(S(=O)(=O)N4CCOCC4)ccc3Cl)CC2)c(C)c1	/	/	16µM*	/	18µM*
CCc1cc(C(=O)N2CCCC(N3CCN(c4cccc(C(F)(F)F)c4)CC3)C2)n(C)n1 (stereo not drawn)	?	?	12µM*	5%	12µM*
Cc1ccc(NNC(=O)c2cc(C(C)(C)C)nn2Cc2ccccc2)cc1	?	18µM*	?	-1%	-18%
COc1cccc2sc(N(CCN(C)C)C(=O)c3ccc(S(=O)(=O)N4CCCC4)cc3)nc12	-13%	2%	?	6%	2%
Cc1ccc(NC(=O)c2ncn(CCCN3CCN(c4ccccn4)CC3)n2)cc1C	/	/	26µM*	/	?

Screens (PubChem BioAssay)
